{"source": "PubChem BioAssay (EPA / NIEHS)", "note": "Calls of active or inactive are those of the source. The calls were made as follows: active = hit-call score of the fitted dose curve at least 0.9, where 1 is the maximum; inactive = score below 0.9.", "data": [{"target": "Myc proto-oncogene protein (Homo sapiens) (UniProt P01106)", "sequence (P01106 whole entry, looked up)": "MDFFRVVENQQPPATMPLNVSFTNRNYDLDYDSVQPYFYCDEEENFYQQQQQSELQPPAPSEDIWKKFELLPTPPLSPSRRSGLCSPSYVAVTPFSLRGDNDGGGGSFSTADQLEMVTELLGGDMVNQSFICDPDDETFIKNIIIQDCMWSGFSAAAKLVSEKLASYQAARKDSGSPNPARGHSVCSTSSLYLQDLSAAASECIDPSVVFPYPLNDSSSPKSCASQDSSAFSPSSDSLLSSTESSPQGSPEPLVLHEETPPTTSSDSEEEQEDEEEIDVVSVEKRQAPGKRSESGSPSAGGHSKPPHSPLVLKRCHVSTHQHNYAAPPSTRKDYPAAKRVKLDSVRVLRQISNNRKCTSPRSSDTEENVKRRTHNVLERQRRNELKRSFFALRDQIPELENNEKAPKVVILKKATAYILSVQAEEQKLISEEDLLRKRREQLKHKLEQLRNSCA", "assay": "ATG_Myc_CIS: Attagene CIS-FACTORIAL HepG2 Assay for human Myelocytomatosis (Myc) Proto-Oncogene Transcription Factor (AID 2282990)", "settings": "HepG2, Attagene cis-reporter transcription factor activity; actives raise or lower the signal", "experimental": "ATG_CIS is a cell-based, multiplexed-readout assay that uses HepG2, a human liver cell line, with measurements taken at 24 hours after chemical dosing in a 24-well plate.ATG_Myc_CIS is one of 52 assay component(s) measured or calculated from the ATG_CIS assay. It is designed to make measurements of mRNA induction, a form of inducible reporter, as detected with fluorescence intensity signals by Reverse transcription polymerase chain reaction (RT-PCR) and Capillary electrophoresis technology.Data from the assay component ATG_Myc_CIS was analyzed into 1 assay endpoint. This assay endpoint, ATG_Myc_CIS, was analyzed with bidirectional fitting relative to DMSO as the negative control and baseline of activity. Using a type of inducible reporter, measures of mRNA for gain or loss-of-signal activity can be used to understand the reporter gene at the transcription factor-level as they relate to the gene MYC. Furthermore, this assay endpoint can be referred to as a primary readout, because this assay has produced multiple assay endpoints where this one serves a reporter gene function. To generalize the intended target to other relatable targets, this assay endpoint is annotated to the dna binding intended target family, where the subfamily is basic helix-loop-helix leucine zipper.\nHuman liver HepG2 cells are transiently transfected with multiple reporter transcription units (MRTUs) in 6-well plates using FuGene 6 reagent (Roche; 3 ml FuGene/1 mg DNA). The MRTU constructs are regulated by a cis-regulating element (promoter). […] A major difference between the CIS and TRANS system is that in CIS activities of endogenous TFs are measured, whereas the TRANS assay evaluates changes in activities of exogenous, chimeric NR-Gal4 proteins. […] At the end of 24 hour incubation, total RNA was isolated using TriZol reagent (Invitrogen). The isolated RNA is then reverse-transcribed using oligo(dT) primer and Mo-MLV reverse transcriptase (Invitrogen) with DNAse I (Ambion) treatment for 30 min. The one-tenth of the produced cDNA was amplified by PCR using Taq DNA polymerase (Invitrogen) and two reporter sequence-specific primers. The PCR products were fluorescently labeled by primer extension with 6-arboxyfluorescein (6-FAM) 5'-labeled reporter sequence-specific primer (2 min at 95 C, 20 s at 68 C and 10 min at 72 C) and these products were digested with 5U of HpaI (New England Biolabs) for 2h at 37 C. The fragments were purified using Qiaquick PCR columns (Qiagen), analyzed on an ABI 3130xL genetic analyzer (Applied Biosystems) with peak positions identified by using a set of X-rhodamine (ROX)-labeled MapMarker1000 molecular weight standards (BioVentures). The raw capillary electrophoresis data was processed using Attagraph software (Attagene).", "values": [{"smiles": "C=CC(=O)N(C)C", "outcome": "inactive"}, {"smiles": "Nc1ccc(N=Nc2ccc(-c3ccc(N=Nc4c(S(=O)(=O)O)cc5cc(S(=O)(=O)O)c(N=Nc6ccccc6)c(O)c5c4N)cc3)cc2)c(N)c1", "outcome": "inactive"}, {"smiles": "C[C@]12CC[C@H](O)CC1=CC[C@@H]1[C@@H]2CC[C@]2(C)C(=O)CC[C@@H]12", "outcome": "inactive"}, {"smiles": "Cc1ccccc1N", "outcome": "inactive"}, {"smiles": "CCCCOCCOC(C)=O", "outcome": "inactive"}, {"smiles": "ClC1(Cl)C2(Cl)C3(Cl)C4(Cl)C(Cl)(Cl)C5(Cl)C3(Cl)C1(Cl)C5(Cl)C24Cl", "note": "(stereo not given)", "outcome": "inactive"}, {"smiles": "Clc1ccc(C2(Cn3cncn3)CC(Br)CO2)c(Cl)c1", "note": "(stereo not given)", "outcome": "inactive"}, {"smiles": "O=C(Cc1ccccc1)c1ccccc1", "outcome": "inactive"}, {"smiles": "CCOC(=O)/C=C(C)/C=C/C[C@@H](C)CCCC(C)C", "AC50": "182 µM (active)"}, {"smiles": "O=[N+]([O-])c1ccc2c3c(cccc13)CC2", "outcome": "inactive"}, {"smiles": "CCOP(=S)(OCC)SCSP(=S)(OCC)OCC", "outcome": "inactive"}, {"smiles": "O=C1C(Cl)=C(Cl)C(=O)c2ccccc21", "outcome": "inactive"}, {"smiles": "C[C@@H](Oc1ccc(Cl)cc1Cl)C(=O)O", "outcome": "inactive"}, {"smiles": "O=C(Nc1ccc2[nH]ccc2c1)c1cc2cc(F)ccc2n1Cc1cccc(F)c1", "AC50": "16.6 µM (active)"}, {"smiles": "CC(C)OC(=O)Nc1ccccc1", "outcome": "inactive"}, {"smiles": "C=C(C)C(=O)[O][Sn]([CH2]CCC)([CH2]CCC)[CH2]CCC", "outcome": "inactive"}, {"smiles": "ClCc1cccnc1", "outcome": "inactive"}, {"smiles": "O=C(CCl)CCl", "outcome": "inactive"}, {"smiles": "CCOP(=S)(OCC)SCCS(=O)(=O)CC", "outcome": "inactive"}, {"smiles": "ClCCBr", "outcome": "inactive"}, {"smiles": "CCCCCCCCCl", "outcome": "inactive"}, {"smiles": "CN(C)N=O", "outcome": "inactive"}, {"smiles": "Nc1ccc(Cl)cc1C(=O)c1ccccc1", "outcome": "inactive"}, {"smiles": "CCc1ccccc1N", "outcome": "inactive"}, {"smiles": "C=C(C)C#N", "outcome": "inactive"}, {"smiles": "CC1CN1P(=O)(N1CC1C)N1CC1C", "note": "(stereo not given)", "outcome": "inactive"}, {"smiles": "CCC(=O)c1ccccc1", "outcome": "inactive"}, {"smiles": "CCC1(c2ccc(N)cc2)CCC(=O)NC1=O", "note": "(stereo not given)", "outcome": "inactive"}, {"smiles": "Oc1c(I)cc(I)cc1I", "outcome": "inactive"}, {"smiles": "Cn1sc(Cl)cc1=O", "outcome": "inactive"}, {"smiles": "CC(=[OH+])/C=C(/C)[O-].CC(=[OH+])/C=C(/C)[O-].CC(=[OH+])/C=C(/C)[O-].[Al]", "outcome": "inactive"}, {"smiles": "C[C@]12CCC(=O)C[C@@H]1CC[C@@H]1[C@@H]2CC[C@]2(C)[C@@H](O)CC[C@@H]12", "outcome": "inactive"}, {"smiles": "CC(=O)OC(c1ccccc1)C(Cl)(Cl)Cl", "note": "(stereo not given)", "outcome": "inactive"}, {"smiles": "CC(C)(C)CC(C)(C)c1ccc(O)cc1", "outcome": "inactive"}, {"smiles": "CC(=O)C(Cl)C(=O)N(C)C", "note": "(stereo not given)", "outcome": "inactive"}, {"smiles": "Cc1cc(=O)[nH]o1", "outcome": "inactive"}, {"smiles": "O=C(NCO)NCO", "outcome": "inactive"}, {"smiles": "O=C(Cl)c1ccc(Cl)cc1", "outcome": "inactive"}, {"smiles": "CCOP(=S)(OCC)Oc1nc(Cl)c(Cl)cc1Cl", "outcome": "inactive"}, {"smiles": "O=c1[nH]c(=O)[nH]c(=O)[nH]1", "outcome": "inactive"}]}]}
